Measured values from the OligoGym collection.

Biological target: PLS1
Experiment: pooled miR-30 sensor sort-seq; sequence = guide strand
Conditions: shRNA
Note: reference of the scale not given here.

Row | Sequence | sensor-assay potency score (higher = more potent)
1 | TAAATTTTCAGAAATAGTGAAT | -0.578
2 | TGTGCTTATAGATTTATCCTTG | 0.0263
3 | TTGTAGTTCTTCAAGCTCCTCC | 0.438

Biological target: PLTP
Experiment: as above
Conditions: shRNA

Row | Sequence | sensor-assay potency score (higher = more potent)
4 | TACACCTTCAAGAACCAGTAGA | -0.191
5 | ATAGATTCGGAACCTGCGCAGG | -1.18
6 | TACAGCTTCAAATCCCGTCTTC | -0.171
7 | TTGGAATAGATTCGGAACCTGC | -0.704
8 | TTGGACACTTTCATCCGTCCAG | -0.0718
9 | ACATTGGACACTTTCATCCGTC | 0.0628
10 | TTCTTCTCAATCACCTCTCGCA | -0.149
11 | TCATACACCTTCTTGAAGGTTC | -0.197
12 | TTAAATTGGGTACAGCTTCAAA | -1.22
13 | TTGAAGCATCAGCTCCTGCTGT | 0.293
14 | TCATACACCTTCAAGAACCAGT | 0.217
15 | TTGAGCAGGACCGTCCCTGCGT | -0.0816

Biological target: PLXNA3
Experiment: as above
Conditions: shRNA

Row | Sequence | sensor-assay potency score (higher = more potent)
16 | ATCTCGGAGACCATCTTGCTGC | -1.06
17 | TTGTAGTCGATCTGCTGACGGA | -0.986
18 | TGTCTTGTAGTCGATCTGCTGA | -0.0226
19 | TTGTGTGTCCGAGACAGTGAGC | -0.941
20 | ATGTCGAACACGAACTGCGGGT | -1.37
21 | TAGTAGGTAAAGGAGGAGCGGT | -1.08
22 | TTGTTGATGTTGTCCACGGGGG | -0.257
23 | TAGATCTCGGAGACCATCTTGC | -0.165
24 | TAGAACTCTGAGTCTCCCGCGC | -0.24
25 | TCACACTCGATCTTGGTGGTGA | 0.265
26 | TAGTCTATGAGCAGCAGCTTGT | -0.951
27 | TACAAGGACAGCGTGTCTGAGG | -0.523

Biological target: PM20D1
Experiment: as above
Conditions: shRNA

Row | Sequence | sensor-assay potency score (higher = more potent)
28 | TTGTCGTCCAGTGTGCCCCGAC | -0.594
29 | TGACATTGAACTTGACCCCTGC | 0.0724
30 | TTTCTCGTTGACTCCATGGATG | -0.946
31 | TTGGATAGTGAACAGGTGGCTA | -0.715
32 | TTGAATATGGTGAGTGCCGTGG | -0.197
33 | TTGGACTGTCTGTCCAGGGTGA | 0.135
34 | TTGGACTGAGATTTTCTCGTTG | 0.297
35 | TTTCTCTCCATAAACCTGCTTA | 0.0874
36 | TTTATGAATGTATTTTCCGAAC | -1.32
37 | ATGACATTGAACTTGACCCCTG | -0.759
38 | TACATTTGTTAAGTCAAGCCTG | 0.298
39 | AATACAGTCACCACTGTCCCGC | -0.75
